Vaccinia mCherry: qHTS for Stage-Specific Inhibitors of Vaccinia Orthopoxvirus: mCherry Reporter Primary qHTS; Vaccinia virus mCherry reporter infection, fluorescence; 0.63% of 310,000 active; Potency, µM (series often up to 36.5 µM), hits mostly inhibitors; calls by dose curve; tested in A549 cells; further: nearly all actives have a fitted effect of over 35% in size
VACV Venus inh: qHTS for Stage-Specific Inhibitors of Vaccinia Orthopoxvirus: Venus Reporter Primary qHTS; 0.46% of 330,000 active; AID 720580, 2013; Vaccinia virus Venus reporter expression, fluorescence; Potency, µM (series often up to 36.5 µM), hits mostly inhibitors; calls by dose curve; tested in A549 cells; further: nearly all actives have a fitted effect of over 30% in size
Sm TGR inh: qHTS Assay for the Inhibitors of Schistosoma Mansoni Peroxiredoxins | Schistosoma mansoni thioredoxin glutathione reductase (TGR), Q962Y6 | purified TGR, DTNB reduction, TNB absorbance 405 nm | Potency, µM (series often up to 114 µM), hits mostly inhibitors | 3% of 360,000 active; active means well fitted inhibition curve with a large enough effect; inconclusive means small, poorly fitted or top-dose-only effect; inactive means no such curve, though single readings can be large or run the other way; further: nearly all actives have a fitted effect of over 60% in size
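Kinetic colorimetric format: TGR-catalysed, NADPH-driven DTNB reduction monitored via TNB absorbance. Enzyme dispensed at 20 nM; compound exposure 15 min at room temperature before reaction start.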
FMDV antiviral: High Throughput Screening for Foot and Mouth Disease Virus Antivirals; FMDV antiviral cell-based qHTS; Potency, µM (series often up to 57.9 µM), actives largely listed as inhibitors; 1.2% of 410,000 active; AID 1159524, 2015; calls by dose curve; tested in HEK293T cells; further: read-out not given here; nearly all actives have a fitted effect of over 45% in size
Lassa entry inh: qHTS for Inhibitors of binding or entry into cells for Lassa Virus. Lassa virus pseudotype entry inhibition, cell reporter. AID 540256, 2011. Potency, µM (top dose mostly 37.9 µM), most hits filed as inhibitors. 1.2% of 300,000 active; calls by dose curve; tested in HEK293 cells; further: nearly all actives have a fitted effect of over 50% in size
MARV entry inh: qHTS for inhibitors of binding or entry into cells for Marburg Virus; Potency, µM (series often up to 37.8 µM), most hits filed as inhibitors; Marburg virus pseudotyped entry inhibition, cell reporter; 1.8% of 300,000 active; calls by dose curve; tested in HEK293 cells
Of the large screens only hits and unclear results are named; the others gave an inactive call. The list is not random: actives were taken first. Their share in the collection is about 5.4%.

COc1ccccc1C(=O)Nc1nc2n(n1)C(c1ccc(F)cc1)C=C(c1ccc(Cl)cc1)N2 (centres undefined)	none
COc1cc(/C=C/C(C)=O)cc(OC)c1OC	FMDV antiviral inconclusive
Cc1ncc2c(c1CNC(=O)c1ccc3c(c1)OCO3)CCN(C(=O)/C=C/c1ccccc1Cl)C2	none (no result: Sm TGR inh, Lassa entry inh, MARV entry inh)
CCN1CCN(C(c2ccc(SC)cc2)c2c(O)cc(C)n(Cc3ccco3)c2=O)CC1 (centres undefined)	Sm TGR inh 3.5µM (no result: MARV entry inh)
CCOc1ccc(NC(=O)NC23CC4CC(CC(C4)C2)C3)cc1	Lassa entry inh 11.2µM, MARV entry inh inconclusive
COc1ccc(CCC(C)N2CCC(Oc3ccc(C(=O)N4CCCC4)cc3)CC2)cc1 (centres undefined)	Sm TGR inh 28.2µM, MARV entry inh inconclusive
O=C(NCCc1ccccc1)c1cccnc1	Lassa entry inh inconclusive
CC1=C(C#N)c2nc(N)c(C#N)c(C)c2/C1=C\c1ccc(-c2ccccc2C(=O)O)o1	Sm TGR inh 25µM, MARV entry inh inconclusive
CC(/C=N/NC(=O)Cc1cccn1C)=C\c1ccco1	Sm TGR inh 25µM (no result: Vaccinia mCherry, VACV Venus inh)
COc1ccccc1N1CCN(S(=O)(=O)c2c(C)sc3ncn(CC(=O)Nc4ccc(C(C)C)cc4)c(=O)c23)CC1	none
Cc1ccccc1N(CC(=O)NCc1ccco1)C(=O)CNS(=O)(=O)c1ccc(F)cc1	Sm TGR inh 39.8µM (no result: Lassa entry inh)
CC1CCN(C(c2ccccc2)c2sc3nc(-c4ccco4)nn3c2O)CC1 (centres undefined)	none (no result: MARV entry inh)
CCc1cc(C(=O)NCc2c(C)ncc3c2CCN(C(=O)C2=CCCC2)C3)no1	none (no result: Sm TGR inh, Lassa entry inh, MARV entry inh)
COc1ccc(C(=O)N2CCCC(c3nc(SCc4ccccn4)ncc3C)C2)cc1F (centres undefined)	VACV Venus inh inconclusive, FMDV antiviral inconclusive (no result: Sm TGR inh, Lassa entry inh, MARV entry inh)
CCOc1cccc2cc(-c3csc(NC(=O)CCC(=O)NCCCN4CCC(C)CC4)n3)c(=O)oc12	none (no result: Vaccinia mCherry, VACV Venus inh, FMDV antiviral, Lassa entry inh, MARV entry inh)
Cc1ccccc1OCC(=O)N/N=C/c1ccncc1	none
BrC(/C=C\c1ccccc1)=N/Nc1nc(N2CCOCC2)nc(N2CCOCC2)n1	MARV entry inh inconclusive (no result: Vaccinia mCherry, VACV Venus inh, Sm TGR inh)
S=C(NCCc1ccccc1)Nc1nccs1	Vaccinia mCherry inconclusive, Sm TGR inh 2.24µM (no result: Lassa entry inh, MARV entry inh)
CCOC(=O)CC(NC(=O)CCc1c(C)nc2c(c1C)c(=O)n(C)c(=O)n2C)c1ccc(OCC)c(OC)c1 (centres undefined)	none
CCOc1ccc(NS(=O)(=O)c2cccc(C(=O)NCC3(N(C)C)CCCCC3)c2)cc1	Lassa entry inh inconclusive, MARV entry inh 11µM
Cc1cc(NS(=O)(=O)c2ccc(NC(=O)/C=C/c3ccc(C)o3)cc2)nc(C)n1	Sm TGR inh 3.2µM (no result: Vaccinia mCherry, VACV Venus inh)
CC(C)c1ccc(C(=O)CSc2ncn[nH]2)cc1	none
CN(C)CCN(Cc1ccco1)C(=O)c1cc2c(Cl)nc3ccccc3c2s1	MARV entry inh 15µM (no result: Vaccinia mCherry, VACV Venus inh)
Cc1cccc(N2CCN(C(=O)C3CCN(S(=O)(=O)c4cccc5nsnc45)CC3)CC2C)c1 (centres undefined)	FMDV antiviral 25.1µM, Lassa entry inh inconclusive, MARV entry inh inconclusive
CC(C)(C)c1ccc(C(=O)CCCSC2=C(C#N)C(c3ccco3)C3=C(CCCC3=O)N2)cc1 (centres undefined)	Sm TGR inh 40µM, Lassa entry inh inconclusive, MARV entry inh inconclusive (no result: Vaccinia mCherry, VACV Venus inh)
CN1CCN(c2oc(/C=C/c3ccc(F)cc3)nc2C#N)CC1	Lassa entry inh inconclusive
Cc1cc(C)c(C#N)c(OCc2ccc(Cl)nc2)n1	Sm TGR inh 89µM, MARV entry inh inconclusive
Cc1ccc(Sc2ncnc3onc(C)c23)c(C)c1	Vaccinia mCherry inconclusive (no result: Lassa entry inh, MARV entry inh)
O=C(N/N=C/c1cccc(Oc2ccccc2)c1)c1cccc(Br)c1	FMDV antiviral inconclusive, Lassa entry inh inconclusive, MARV entry inh inconclusive
COC(=O)/C(=C\c1cc(OC)c(OC)c(OC)c1)c1nc2ccccc2[nH]1	FMDV antiviral 15.8µM, Lassa entry inh inconclusive
Cc1csc(N/N=C/c2ccc(O)c([N+](=O)[O-])c2)n1	Sm TGR inh 10µM, Lassa entry inh inconclusive
Cc1cccc(OCCSc2nc3ccc(NC(=O)c4cccs4)cc3s2)c1	FMDV antiviral inconclusive
O=C(CSc1nc2c(c(=O)n1-c1ccc(Cl)cc1)SCC2)NCc1ccco1	Sm TGR inh inconclusive
CCOc1ccc(NC(=O)c2cnccn2)cc1	Sm TGR inh 89µM, Lassa entry inh inconclusive, MARV entry inh inconclusive (no result: Vaccinia mCherry)
Cc1ccc(S(=O)(=O)NCC(c2ccco2)S(=O)(=O)c2ccccc2)cc1 (centres undefined)	Vaccinia mCherry inconclusive, Sm TGR inh 0.398µM, Lassa entry inh inconclusive
Cc1cc(C)cc(N(C(=O)CCC(=O)Nc2cc(C)on2)C(C(=O)NC2CCCC2)c2ccco2)c1 (centres undefined)	Lassa entry inh inconclusive, MARV entry inh 11.2µM (no result: Sm TGR inh)
Cc1c(Nc2c3c(c(C#N)c4nc5ccccc5n24)CCC3)c(=O)n(-c2ccccc2)n1C	Sm TGR inh 32µM (no result: Vaccinia mCherry, VACV Venus inh, FMDV antiviral, Lassa entry inh, MARV entry inh)
c1cc(CN2CCCCC2)cc(OCCCNc2nc3ccccc3s2)c1	Lassa entry inh 16µM, MARV entry inh 12µM (no result: Sm TGR inh)
COc1cc(-c2ccc(Nc3ccccc3C(=O)O)c(OC)c2)ccc1Nc1ccccc1C(=O)O	Sm TGR inh 45µM, Lassa entry inh inconclusive, MARV entry inh inconclusive
Oc1c(Cl)cc(Cl)cc1/C=N/c1nccs1	Sm TGR inh 6.3µM (no result: Vaccinia mCherry)

Compound activity (PubChem BioAssay)
